Pf growth 48h: P. falciparum growth inhibition at 48 hours (one generation) | P. falciparum luciferase growth in erythrocytes, 48 h | Potency, µM (top dose mostly 28.7 µM), hits mostly inhibitors | 310,000 compounds, 5.9% hits; active = well fitted inhibition curve with a large enough effect; inconclusive = small, poorly fitted or top-dose-only effect, or another doubt; inactive = no such curve, though single readings can be large or run the other way
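A one-generation exposure of luciferase-tagged malaria parasites in RPMI 1640/Albumax erythrocyte culture, 37 C and 5% CO2. Inhibition is inferred from decreased luminescence after adding detection reagent.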
Pf growth 96h: P. falciparum growth inhibition at 96 hours. P. falciparum luciferase reporter growth, 96 h. Potency, µM (top dose mostly 28.7 µM), hits mostly inhibitors. 320,000 compounds, 6.9% hits; active = well fitted inhibition curve with a large enough effect; inconclusive = small, poorly fitted or top-dose-only effect, or another doubt; inactive = no such curve, though single readings can be large or run the other way
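P. falciparum expressing integrated firefly luciferase grown in erythrocytes (2% hematocrit, 0.05% parasitemia final) with compounds for 96 hours at 37 C, 5% CO2. Growth inhibition read as loss of luminescence after adding luciferase detection reagent.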
Shiga inhibitor: inhibitors of Shiga toxin in Vero cells. Vero cells, Shiga toxin protein synthesis inhibition reporter. inhibition, % at 38.7 µM. 290,000 compounds, 9.2% hits. AID 2315; in the data active = inhibition mostly above about 28%, no sharp cut-off; inactive = mostly below about 43%
CHX counter: affects cycloheximide protein synthesis inhibition readout, counter-screen. cell reporter, cycloheximide protein synthesis inhibition counterscreen. 300,000 compounds, 12% hits. max response, %. AID 2314; in the data active = max response mostly above about 13%, no sharp cut-off; inactive = mostly below about 14%; note: read at 38.3 µM for the half of the compounds with a filed dose
NS1 function inh: inhibitors of influenza NS1 protein function | AID 2326 | Potency, µM (series often up to 46.1 µM) | 270,000 compounds, 0.4% hits; note: actives are rising curves; nearly all actives have a fitted effect of over 50% in size
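Compounds were scored for reversing the slow growth caused by influenza A NS1 in S. cerevisiae, measured by optical density at 600 nm. Assay medium contained 2% galactose at pH 6.0; NS1-free yeast of the same strain were the positive control.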
SARS PLpro yeast: blocks SARS-CoV papain-like protease in a yeast assay | Potency, µM (titrated, usually from 32.9 µM), most hits filed as activators | S. cerevisiae expressing SARS-CoV PLpro, growth rescue | AID 485353 | 330,000 compounds, 0.19% hits; note: nearly all actives have a fitted effect of over 55% in size
Large screens that a line does not name were inactive. Hits are enriched below; roughly 21% of the tested compounds scored in any of these assays. Unless noted, calls come from the whole dose curve.

Nc1nnc(SCC(=O)c2ccc3ccccc3c2)s1	Shiga inhibitor 151, CHX counter 85 (no result: Pf growth 48h)
O=C(N/N=C/c1c(O)ccc2ccccc12)c1[nH]ncc1Br	Pf growth 48h 12µM, Pf growth 96h 12µM, Shiga inhibitor 82, CHX counter 44, SARS PLpro yeast inconclusive
O=C1NCCN/C1=C\C(=O)c1ccc(F)cc1	Shiga inhibitor 69.0, CHX counter 35.4
COc1ccc(S(=O)(=O)N2CCCCCC2)cc1C(=O)Nc1cc(C)ccn1	Pf growth 48h 9.3µM, Pf growth 96h 10µM (no result: Shiga inhibitor, CHX counter, NS1 function inh)
CCC(C)n1ncn(-c2ccc(N3CCN(c4ccc(OCC5COC(Cn6cncn6)(c6ccc(Cl)cc6Cl)O5)cc4)CC3)cc2)c1=O (configuration not stated)	Pf growth 48h 3.4µM
O=C(NCCCN1CCCCCC1)c1cc2c(=O)oc3ccccc3c2s1	Pf growth 48h 2.9µM
COc1ccc(-c2csc(Nc3ccccc3)[n+]2Cc2ccccc2)cc1	Pf growth 96h 13µM, Shiga inhibitor 55, CHX counter 38 (no result: NS1 function inh)
COc1ccc(CC(=O)NNC(=O)COc2ccc(Cl)cc2C)cc1S(=O)(=O)N1CCOCC1	none (no result: Shiga inhibitor, CHX counter, NS1 function inh)
COc1ccc(CCN(Cc2cccs2)S(=O)(=O)c2ccc(S(=O)(=O)N(C)C3CCCCC3)cc2)cc1OC	Pf growth 48h inconclusive, Pf growth 96h inconclusive
CC[N+](CC)(CC)CCC(O)(c1ccccc1)C1CCCCC1 (configuration not stated)	Pf growth 48h 6.6µM, Pf growth 96h 10µM (no result: Shiga inhibitor, CHX counter, NS1 function inh)
O=C1c2ccccc2S(=O)(=O)N1CC1CC(c2ccc(Cl)cc2)=NO1 (configuration not stated)	Shiga inhibitor 66, CHX counter 61
Cc1cccc(C(=O)Oc2ccccc2C2C[C@]3(C)CC(=O)NC3N2C(=O)c2cccc(C)c2)c1 (some centres not stated)	Pf growth 96h 5.9µM (no result: Pf growth 48h)
Cc1nc(SCc2ccc(F)cc2)n[nH]1	none
CCc1cccc(C)c1NC(=O)CSc1nnc(CCCOc2ccc(Cl)cc2Cl)n1C	Pf growth 48h inconclusive
CC(C)CCNC(=O)C1CCC(CNc2c(N3CCCC3)c(=O)c2=O)CC1 (configuration not stated)	Pf growth 48h 12µM
CCC(=O)Nc1cccc(-c2cnc3ccccc3n2)c1	Pf growth 96h inconclusive, Shiga inhibitor 36, CHX counter 47 (no result: Pf growth 48h)
CCC1SC(C)C/C(=N/NC(N)=O)C1C (configuration not stated)	CHX counter 35
Cn1c(Cc2nc3ccccc3n2C)nc2ccccc21	Pf growth 48h inconclusive (no result: Shiga inhibitor, CHX counter, NS1 function inh)
CC1CC(C)CN(CCCNC(=O)c2ccc3c(c2)N(Cc2ccccc2)C(=O)c2ccccc2S3=O)C1 (configuration not stated)	Pf growth 48h inconclusive
CCOc1ccc(C2C=C(c3ccccc3)Nc3nnnn32)cc1 (configuration not stated)	Shiga inhibitor 131, CHX counter 58
CCN1C(=O)c2ccc(C(=O)Nc3cccc(C(=O)O)c3)cc2C1=O	Shiga inhibitor 48.0, CHX counter 19.8 (no result: Pf growth 48h)
CCCn1c(C)cc(C(=O)COC(=O)c2ccc[nH]c2=O)c1C	Shiga inhibitor 45, CHX counter 29
CC(C)[C@H](NC(=O)N1c2ccccc2NC(=O)[C@@H]1C(C)C)C(=O)N1CCC(C(=O)O)CC1	CHX counter 8.9
Cc1cc(C(=O)COC(=O)c2ccc(N)c([N+](=O)[O-])c2)c(C)n1-c1ccc2c(c1)OCO2	Pf growth 48h 13µM, Pf growth 96h 4.7µM
COC(=O)[C@]1(C)N[C@H](CN(C)C(=O)c2ccc(F)cc2)[C@@H]2C(=O)N(Cc3ccccc3)C(=O)[C@@H]21	none (no result: Pf growth 48h, Pf growth 96h, Shiga inhibitor, CHX counter, NS1 function inh)
COc1cc(NS(=O)(=O)c2ccc(C)cc2)c2ncccc2c1	Pf growth 48h 2.3µM
Cc1ccc(-c2csc(Nc3ccccc3)[n+]2CCc2ccccc2)cc1	Pf growth 48h 12µM, Pf growth 96h 2.1µM, Shiga inhibitor 70, CHX counter 23 (no result: NS1 function inh)
OC(CN1CC=C(/C=C/c2ccc(Br)cc2)CC1)c1ccccc1 (configuration not stated)	Pf growth 48h inconclusive
COCCn1c(C)cc(C(=O)COC(=O)Cc2n[nH]c(=O)c3ccccc23)c1C	Pf growth 48h inconclusive (no result: Shiga inhibitor, CHX counter, NS1 function inh)
COCC(C)n1c(C)cc(C(=O)COC(=O)CCc2nc3ccccc3c(=O)[nH]2)c1C (configuration not stated)	none (no result: NS1 function inh)
COC(=O)c1ccc(NC(=O)CSc2nc(C)cc(=O)[nH]2)cc1	none (no result: Pf growth 48h)
COc1ccc(OCC(=O)NNc2c3ccccc3nc3ccccc23)cc1	Pf growth 48h 7.38µM, Pf growth 96h 2.08µM
O=C1C2C3C=CC(C3)C2C(=O)N1CCN1CCN(Cc2ccc([N+](=O)[O-])cc2)CC1 (configuration not stated)	none
CCCCCc1nnc(NC(=O)Cc2cccs2)s1	none (no result: Pf growth 96h)
COC(=O)CN1C(=O)[C@@H]2[C@H](C1=O)[C@@H]1CC(C(=O)OC)=C[C@@H](C(=O)OC)C3C1=C(C(=O)[C@]3(C)NC(=O)c1ccccc1)[C@@H]2C (some centres not stated)	none (no result: Pf growth 48h, Pf growth 96h, NS1 function inh, SARS PLpro yeast)
COCCOc1ccc(C(F)(F)F)cc1NC(=O)COC(=O)C12CC3CC(CC(O)(C3)C1)C2	Pf growth 48h 2.3µM, Pf growth 96h inconclusive
CN(C)C(=O)CCC(=O)N1CCCC(C(=O)c2ccc3c4c(cccc24)CC3)C1 (configuration not stated)	Pf growth 96h 15µM
CC(=O)N1CCN(C(=O)CSc2nnc(C)n2-c2ccccc2)CC1	none
CCn1c(NC(=O)c2ccccc2)nc2ccccc21	Pf growth 48h 11.7µM, Pf growth 96h 10.4µM, Shiga inhibitor 86.4, CHX counter 30.6
Cc1ccc(-c2csc(N3CCC[C@@H]3C(=O)NCCn3c(-c4ccncc4)nc4ccccc43)n2)cc1	Pf growth 48h inconclusive, Pf growth 96h 3.29µM
O=C(CSc1ccc(-c2cccnc2)nn1)Nc1ccc(F)cc1	Pf growth 96h inconclusive
COc1ccc(CC(=O)NCc2ccccn2)cc1OC	Pf growth 48h 10µM, Pf growth 96h 4.7µM
CC(=O)Nc1ccc(N/C=C(\C=O)c2nc3ccccc3o2)cc1	Pf growth 96h inconclusive
CCOc1ccccc1N(C(=O)c1ccco1)C(C(=O)NC1CCCC1)c1cccs1 (configuration not stated)	Pf growth 96h inconclusive
O=C(O)CSc1ccc(N=C=S)cc1	none (no result: Pf growth 48h, Pf growth 96h, Shiga inhibitor, CHX counter, SARS PLpro yeast)
O=C(CSc1cccc[n+]1[O-])Nc1cc([N+](=O)[O-])ccc1Cl	none (no result: NS1 function inh)
O=C(COc1ccccc1)N/N=C/c1cc2c(cc1[N+](=O)[O-])OCO2	Pf growth 96h inconclusive, CHX counter 23.2 (no result: Pf growth 48h)
Cc1cc(S(=O)(=O)N2CCCOC2CNC(=O)C(=O)NCc2ccco2)ccc1F (configuration not stated)	none (no result: NS1 function inh)
CCCCc1c(C)nc(N2CCCC2)[nH]c1=O	Pf growth 48h 6.6µM, Pf growth 96h 4.7µM
CC(C)CN(CC(C)C)S(=O)(=O)N1CCC(C(=O)NC2CCCCCCC2)CC1	Pf growth 48h inconclusive, Pf growth 96h 12µM
CC1CCc2c(sc(NC(=O)CSc3nnc(-c4ccccc4)o3)c2C#N)C1 (configuration not stated)	Shiga inhibitor active, CHX counter 23
CCOc1ccc(CN2CCNC(=O)C2CC(=O)NCc2csc(C)n2)cc1 (configuration not stated)	Pf growth 96h 3.3µM
CN(C(=O)c1ccc(NC(=O)Cc2ccc([N+](=O)[O-])cc2)cc1)C1CC1	none (no result: Pf growth 48h, Pf growth 96h, Shiga inhibitor, CHX counter, NS1 function inh)

Compound activity from PubChem BioAssay.
